Drawing on PubChem BioAssay AID488859 (Sanford-Burnham Center for Chemical Genomics, 2010), this text covers inhibition for 83 molecules.

About 970 (69%) of roughly 1,400 compounds were called active. About 5% were inconclusive and are not listed. So high a share suggests a set chosen from earlier hits. Only a sample is shown. Unmarked numbers belong to inactive results. No stated cut-off is given here; in the data, active means inhibition above about 45%; inconclusive means no clear call, values can overlap the other calls; inactive means below that.

Broadly, the inhibition is the relative decrease from the control value, in per cent.

This assay deals with Ubiquitin-conjugating enzyme E2 N (Homo sapiens) (UniProt P61088). Nature of the assay: UBC13 polyubiquitination inhibitors, single-point retest, confirmation, biochemical, TR-FRET, single concentration (AID 488859). The conditions noted are these: at 10 µM, active compounds read high. Background: TR-FRET usually uses a lanthanide donor and a delayed reading to cut background.
Sequence of Ubiquitin-conjugating enzyme E2 N (Homo sapiens) (P61088 whole entry, looked up): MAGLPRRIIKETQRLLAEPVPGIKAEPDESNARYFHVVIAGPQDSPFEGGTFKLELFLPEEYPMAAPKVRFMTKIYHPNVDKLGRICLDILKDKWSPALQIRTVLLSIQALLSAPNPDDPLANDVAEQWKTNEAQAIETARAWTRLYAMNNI
As to `CCCCCCCCCCOC(=O)Cn1c(COc2cccc(OC)c2)[n+](C)c2ccccc21`, the inhibition is 63.8% (active). As for `C[C@@H](CN1CCC[C@H]1CN1C(N)=NC[C@@H]1Cc1ccccc1)N1C[C@@H](Cc2ccccc2)N(CCCC2CCCC2)C1=N`, the inhibition was 58.5% (active). On to `Cc1cccc(OCC(O)CN2CCN(CCN3C(=O)c4cccc5cccc(c45)C3=O)CC2)c1C` (stereo not drawn), for which the inhibition is 101% (active).

With `COc1ccc2sc(-c3ccccc3OC)c(-c3ccc(OCCN4CCCC4)cc3)c2c1`, the inhibition was 54.8% (active). In the case of `CCN(CC)CCNC(=O)c1ccc(NC(=O)c2cc(-c3ccncc3)nc3ccccc23)cc1`, the inhibition was 91.5% (active). Regarding `O=C(CCCCCN1C(=O)c2cccc3cccc(c23)C1=O)NCc1ccco1`, the inhibition was 50.7% (active). On to `CN(C(=O)CN(CCO)CC(=O)N(C)C(C)(C)Cc1ccccc1)C(C)(C)Cc1ccccc1`, for which the inhibition was 44.3%. With `COc1ccc(N(C(=O)c2snc(C(N)=O)c2N)C(C(=O)NC2CCCC2)c2ccco2)cc1OC` (stereo not drawn) the figure was 96.8% (active); with `CN(C)CCCN(C(=O)c1ccc(S(=O)(=O)N2CCCCCC2)cc1)c1nc2ccc(Br)cc2s1`, 107% (active). Turning to `CC(=O)NC(=S)NNC(=O)c1ccc(Br)cc1`, the inhibition is 89.8% (active). In the case of `Cc1cccc(-c2nc3ccc(C(=O)NCCN4CCN(C)CC4)cc3nc2-c2cccc(C)c2)c1`, the inhibition was 72.8% (active). For `O=c1cc(CO)oc(C(Nc2cccc([N+](=O)[O-])c2)c2ccccn2)c1O` (stereo not drawn), the inhibition is 39.1%. Turning to `Cc1ccccc1C(=O)OC1OC(=O)C(Cl)=C1Nc1ccccc1` (stereo not drawn), the inhibition is 88.9% (active). Regarding `CCOC(=O)[C@@H]1[C@H]2COc3cc(OC)ccc3[C@H]2N2C(=O)N(c3ccc(F)cc3)C(=O)[C@]12C`, the inhibition was 1.2%. Turning to `COc1ccc(-n2nnnc2-c2nc3ccccc3s2)cc1`, the inhibition is 51.1% (active). For the molecule `CCC(C(=O)NC1CCCC1)N(C(=O)c1snc(C(N)=O)c1N)c1ccc2c(c1)OCCO2` (stereo not drawn), the inhibition was 95% (active).

Turning to `Cc1ccc(NC2=C(Cl)C(=O)OC2OC(=O)c2ccccc2C)cc1` (stereo not drawn), the inhibition was 62% (active). In the case of `CSCCC(NC(=O)c1ccc(Cl)cc1Cl)C(=O)NNC(=O)c1csc(N2CCOCC2)n1` (stereo not drawn), the inhibition is 55.6% (active). For `CCOCCCNC(=O)c1cn(CC(C)C)c(=O)c2c1c1ccccc1n2C`, the inhibition was 37.9%. Consider `CC(C)n1cnc2c(Nc3cccc(Cl)c3)nc(N(CCO)CCCO)nc21`, for which the inhibition is 30.6%. In the case of `C#CCOCCOCCOCCNc1nc(N2CCN(C(=O)C([C@@H](C)O)n3cc([C@@H](N)CCCCN)nn3)CC2)nc(N2CCN(C(=O)[C@H](CCCCN)n3cc(CN)nn3)CC2)n1` (stereo partly drawn), the inhibition is 113% (active).

With `CCCCN(CCCC)CCC(O)c1cc2c(Cl)cc(Cl)cc2c2cc(C(F)(F)F)ccc12` (stereo not drawn), the inhibition was 56.5% (active).

On to `CN1CCC(CN)(N2CCN(c3ccccc3)CC2)CC1`, for which the inhibition was 48.6% (active). With `CCOC(=O)c1cccc(NS(=O)(=O)c2c(C(=O)N3CCCCCC3)c(C)n(C)c2C)c1`, the inhibition was 43.9%. `CCN(CC(=O)NCc1cccs1)C(=O)c1cccc(S(=O)(=O)Nc2ccccc2OC)c1`: the inhibition is 106% (active). On to `OCCNc1nc(Nc2ccc(Cl)c(Cl)c2)nc2ccccc12`, for which the inhibition is 92% (active). As for `COc1ccc(C(CNC(=O)c2cccc(NS(=O)(=O)c3ccc(C)c(F)c3)c2)N2CCCC2)cc1` (stereo not drawn), the inhibition was 94.5% (active).

On to `C#CCOCCOCCOCCNc1nc(N2CCN(C(=O)CCCCCCCCCCNC(=O)Cn3cc(CCCCCN)nn3)CC2)nc(N2CCN(C(=O)CCCCCCCCCCNC(=O)[C@H](CO)n3cc(CCCSC)nn3)CC2)n1`, for which the inhibition is 129% (active). `Cc1ncc(CO)c(/C=N/NC(=O)c2cccc(S(=O)(=O)N3CCCC3)c2)c1O`: the inhibition is 32.9%. As to `COc1ccc2sc(-c3ccc(S(C)(=O)=O)cc3)c(C#Cc3cncn3C)c2c1`, the inhibition was 29.5%. The same measure for `CCOC(=O)c1ccc(NC(=O)c2nc[nH]c2C(=O)NCc2ccccc2)cc1`: 25.1%; for `COc1ccccc1NC(=O)CSc1nnc(-c2ccoc2C)n1CCc1ccccc1`: 94.4% (active). Take `COc1ccc(/C=N\NC(=O)c2sc(N)nc2C)cc1OC`: the inhibition is 110% (active).

As for `O=C(COC(=O)Cn1cnc2ccccc2c1=O)NCc1ccccc1Cl`, the inhibition was 57.6% (active).

With `O=S(=O)(c1ccc(NC(=S)NN=C(C2CC2)C2CC2)cc1)N1CCOCC1`, the inhibition is 60.4% (active). With `CCCOc1ccc(Cl)cc1Nc1nc(NCCO)nc(N2CCCC2)n1`, the inhibition was 16.5%. `NC[C@H](Cc1ccccc1)NCCc1cc(C(F)(F)F)cc(C(F)(F)F)c1`: the inhibition was 40.1%. In the case of `CN1CCN(CCCNC(=O)c2ccc(/C=C3\Oc4ccccc4N(Cc4ccc(Cl)cc4)C3=O)cc2)CC1`, the inhibition was 111% (active). The same measure for `CCN1CCN(CCNC(=O)c2ccc(/C=C3/Sc4ccccc4N(Cc4cccc(C)c4)C3=O)cc2)CC1`: 85.6% (active).

As to `CCN1C(=NCc2ccc(OC)cc2)N[C@@H](CCc2ccccc2)[C@H](C(=O)NCc2ccc(OC)cc2)[C@H]1C`, the inhibition was 34.8%. On to `Cc1cccc(-n2cnc(C(=O)NNC(=S)Nc3ccccc3)c2)n1`, for which the inhibition is 107% (active). Consider `COc1cccc(Cn2cnc3c([N+](=O)[O-])c(C)c(C)cc32)c1`, for which the inhibition is 63.7% (active). Take `COc1ccc(C(CNC(=O)c2ccc(S(=O)(=O)Nc3ccccc3F)cc2)N(C)C)cc1` (stereo not drawn): the inhibition is 114% (active). In the case of `O=C(CCCCCn1c(=O)[nH]c2ccccc2c1=O)NCCc1c[nH]c2ccccc12`, the inhibition was 67.3% (active). `c1ccc(C[C@H]2CNCCN2CCC23CC4CC(CC(C4)C2)C3)cc1`: the inhibition is 42.5%.

In the case of `c1ccc2c(CCN3CCNC[C@H]3Cc3cccc4ccccc34)cccc2c1`, the inhibition was 44.3%.

Turning to `Cc1ccc(N(C(=O)c2snc(C(N)=O)c2N)C(C(=O)NCC2CCCO2)c2c[nH]c3ccccc23)cc1` (stereo not drawn), the inhibition was 70.6% (active). With `CCOc1ccc(N(C(=O)c2snc(C(N)=O)c2N)C(C(=O)NCC2CCCO2)c2c[nH]c3ccccc23)cc1` (stereo not drawn) the figure was 100% (active); with `O=c1cc(CO)oc(C(Nc2cccc(C(F)(F)F)c2)c2ccccn2)c1O` (stereo not drawn), 88.9% (active); with `CC1(C)Cc2ccccc2-c2[nH]c(=S)[nH]c(=O)c21`, 26.2%.

`Cc1c(CN2CCC(CO)(CCOc3ccccc3)CC2)[nH]c2ccc(Cl)cc12`: the inhibition was 74% (active). As to `CCCCN(C)CCCNC(=O)c1cc(-c2cccs2)nc2ccccc12`, the inhibition is 45.7% (active).

Turning to `CCOc1ccc2nc(N(CCCN(C)C)C(=O)c3ccc(C(=O)c4ccccc4)cc3)sc2c1`, the inhibition is 111% (active).

On to `Cc1ccc(C(=O)N/C(=C/c2ccc(-c3cccc([N+](=O)[O-])c3)o2)C(=O)NCCCN(C)C)cc1`, for which the inhibition was 78% (active). Turning to `Cc1ccc(-c2noc(CCC(=O)Nc3ccccc3N3CCN(C)CC3)n2)cc1`, the inhibition was 92.8% (active).

Turning to `Cc1cc(C)c(NC(=O)C[N+](C)(C)CC(O)COc2cccc3ccccc23)c(C)c1` (stereo not drawn), the inhibition is 60.3% (active). In the case of `CCCC[C@@H]1CN=C(N)N1CCc1cc(C(F)(F)F)cc(C(F)(F)F)c1`, the inhibition is 55.4% (active). As for `CCOC(=O)N1CCN(C(=O)Cc2ccc(-n3c(=S)[nH]c4ccccc4c3=O)cc2)CC1`, the inhibition is 37.3%. In the case of `CCN(CC)CCC(c1cc(OC)c(OC)c(OC)c1)c1c(OC)cc(OC)c2c(-c3ccccc3)cc(=O)oc12` (stereo not drawn), the inhibition was 35.1%.

`C#CCOCCOCCOCCNc1nc(N2CCN(C(=O)[C@H](CCCCN)n3cc([C@@H](N)C(C)CC)nn3)CC2)nc(N2CCN(C(=O)[C@H](Cc3ccc(O)cc3)n3cc([C@@H](N)C(C)CC)nn3)CC2)n1` (stereo partly drawn): the inhibition is 105% (active). In the case of `Cn1c(C(=O)NCCCN2CCN(c3cccc(Cl)c3)CC2)cc2c(=O)n(C)c3ccccc3c21`, the inhibition is 38.7%.

On to `C#CCOCCOCCOCCNc1nc(N2CCN(C(=O)CCCCCCCCCCNC(=O)[C@H](CCCCN)n3cc(C)nn3)CC2)nc(N2CCN(C(=O)CCCCCCCCCCNC(=O)[C@H](CO)n3cc(CCCSC)nn3)CC2)n1`, for which the inhibition was 121% (active).

With `C=C1c2c(Cl)ccc(O)c2C(O)=C2C(=O)[C@]3(O)C(O)=C(C(N)=O)C(=O)[C@@H](N(C)C)[C@@H]3[C@@H](O)C12` (stereo partly drawn), the inhibition is 50.8% (active). The same measure for `C#CCOCCOCCOCCNc1nc(N2CCN(C(=O)C(Cc3ccc(O)cc3)n3cc(C(N)CC(C)C)nn3)CC2)nc(N2CCN(C(=O)C(Cc3ccc(O)cc3)n3cc(C(N)C(C)CC)nn3)CC2)n1` (stereo not drawn): 23.8%; for `CN(C)CC(O)COc1ccc(C(C)(C)c2ccc(OCC(O)CN(C)C)cc2)cc1` (stereo not drawn): 60.5% (active). Regarding `COC(=O)c1cc(-c2cccs2)nc2ccccc12`, the inhibition was 18.1%. `CC[C@@H](C)[C@@H]1CN([C@@H](C)CN2CCC[C@H]2CN2C(N)=NC[C@H]2C(C)C)C(=N)N1CCc1ccc(Cl)c(Cl)c1`: the inhibition was 38.2%. Consider `Cc1ccc(NC(=O)c2cnc(SCC(=O)NCC3CCCO3)n(C)c2=O)cc1` (stereo not drawn), for which the inhibition is 95.9% (active). Turning to `COc1cccc(N(C(=O)c2snc(C(N)=O)c2N)C(C(=O)NCC2CCCO2)c2c[nH]c3ccccc23)c1` (stereo not drawn), the inhibition was 57.9% (active). As for `CC1CC(C)(C)n2c(O)c(N=NC(N)=S)c3cccc1c32` (stereo not drawn), the inhibition is 107% (active). With `CN(C)c1ccnc2sc3c(=O)n(Cc4ccccc4)cnc3c12`, the inhibition was 57.1% (active). For `CCOC(=O)C1=C(c2ccccc2)O/C(=C(/C(=O)OC)C(F)(F)F)S1`, the inhibition is 42.4%. On to `NC(N)=Nc1nc(-c2ccccc2)c2cc(Cl)ccc2n1`, for which the inhibition was 79.9% (active). The same measure for `COc1cccc2sc3cc(NCC[C@@H]4CCCN4C)ccc3c(=O)c12`: 41.3%; for `NC(N)=N/N=C/c1ccc(OCc2ccc(Cl)cc2Cl)cc1`: 121% (active); for `CN(C)CCCN(C(=O)c1ccc(S(=O)(=O)N2CCCCCC2)cc1)c1nc2cc3c(cc2s1)OCCO3`: 110% (active).

Regarding `COc1ccnc2c1c(=O)n(Cc1cccc(F)c1)c(=O)n2C`, the inhibition is 52.3% (active). Take `NC(=O)NC(CC(=O)NNC(=O)c1ccccn1)c1ccc(Cl)cc1` (stereo not drawn): the inhibition was 95.3% (active).

As to `O=c1c2c(nc3n1CCCCC3)sc1c(O)cccc12`, the inhibition was 104% (active).

With `C#CCOCCOCCOCCNc1nc(N2CCN(C(=O)C([C@@H](C)CC)n3cc(C(N)COC(=O)C(F)(F)F)nn3)CC2)nc(N2CCN(C(=O)[C@H](CCCCN)n3cc(C(N)CC(C)C)nn3)CC2)n1` (stereo partly drawn), the inhibition is 103% (active).

For `Cc1ccc(C(C(=O)NCC2CCCO2)N(C(=O)c2snc(C(N)=O)c2N)c2ccc(C(C)C)cc2)o1` (stereo not drawn), the inhibition is 30.4%. The same measure for `CC1CN(C(=O)CCC(=O)NCCCN2CCC(Cc3ccccc3)CC2)c2cc(Cl)ccc2O1` (stereo not drawn): 87.8% (active). `C#CCOCCOCCOCCNc1nc(N2CCN(C(=O)CCCCCCCCCCNC(=O)[C@H]([C@@H](C)CC)n3cc(CCCCN=C(N)N)nn3)CC2)nc(N2CCN(C(=O)CCCCCCCCCCNC(=O)[C@H](CO)n3cc(CCCSC)nn3)CC2)n1`: the inhibition is 121% (active).
